# From PubChem BioAssay AID463173 (ICCB-Longwood Screening Facility, Harvard Medical School, 2010)
# In all, about 52,000 compounds went through this assay and about 4,300 (8.3%) were called active. The list comes from a sample in which actives are over-represented; it also holds similar structures and randomly drawn compounds. Values without a mark were called inactive. Cut-off read from the data, not from the text of the source: active = survival mostly below about 52% (no sharp cut-off); inactive = mostly above about 56%.
# Tested on: DeltatarO mutant
# Assay: S. aureus survival, RN4220 and DeltatarO strains – OD600, teichoic acid synthesis inhibitors, primary screen (AID 463173)
# Details: S. aureus RN4220 wild type/DeltatarO growth, OD600, 18 h, hits give low values, screened at 18.75 µg/mL (by protocol)
row,SMILES,survival
1,COc1ccc(Oc2c(C(F)(F)F)oc3c(CN4CCCC(C)C4)c(O)ccc3c2=O)cc1 (stereo unspecified),68%
2,CCOc1ccc(-n2c(SCC(=O)N3CCCC3)nc3c([nH]c4ccccc43)c2=O)cc1,98%
3,Cc1ccc(CNCc2c(C(=O)O)n(Cc3ccc(C)cc3)c3cc(C)ccc23)cc1,2% (active)
4,CC(Oc1ccccc1)C(=O)Nc1ccccc1C(=O)OCc1cc(=O)n2nc(C(C)C)sc2n1 (stereo unspecified),83%
5,Cc1ccc2onc(CC(=O)N(C)c3ccccc3)c2c1,52%
6,Cc1ccccc1C(=O)N1CCN(CCc2ccccn2)CC1,49%
7,Cc1cccc(C)c1Nc1c(-c2ccccn2)nc2c(C)cccn12,51%
8,O=[N+]([O-])c1cc(-c2nc(-c3ccncc3)no2)ccc1NCc1ccccc1,109%
9,N#Cc1ccc(NC(=O)c2cc(-c3cccc(Cl)c3)on2)cc1,71%
10,CCN(CC)c1ccc(NC(=O)c2cc(CN3CCCC3)on2)c(C)c1,102%
11,CN(C)CCNC(=O)C(=O)NCC(c1cccnc1)N1CCN(c2ccccc2)CC1 (stereo unspecified),54% (active)
12,Cc1cc(C(=O)Nc2cccc(C)c2C)c2c(C)nn(-c3cccc(F)c3)c2n1,94%
13,Cn1cc(C(=O)N2CCN(c3cccc(Cl)c3)CC2)c(=O)c2cc(S(=O)(=O)N3CCCC3)ccc21,128%
14,CC(C)C(c1nnnn1C1CCCC1)N1CCN(C(=O)c2ccco2)CC1 (stereo unspecified),86%
15,COc1cccc(C(=O)Nc2ccc3oc(-c4ccc5ccccc5c4)nc3c2)c1,55%
16,COc1ccc(NC(=O)c2ccco2)cc1NC(=O)COc1cc(C)ccc1C(C)C,63%
17,CC(C)Oc1ccc(CNC(=O)Nc2ccc3c(c2)N(C)C(=O)c2ccccc2S3)cc1,94%
18,CC(C)(C)OC(=O)N1CCC(c2c(C(=O)NCc3ccco3)cnn2-c2ccc(F)cc2)CC1,88%
19,Cc1ccc(C(=O)C2=C(O)C(=O)N(CCc3ccccc3)C2c2ccncc2)o1 (stereo unspecified),103%
20,Cc1ccc2nc(-c3cccs3)c(Nc3c(C)cccc3C)n2c1,35% (active)
21,Cc1cc(S(=O)(=O)N2CCN(Cc3noc(CCC(=O)N4CCCCC4)n3)CC2)ccc1F,89%
22,Fc1ccc(Nc2ncnc3c2nc2n3CCCC2)cc1,74%
23,COc1ccc(CN(C(=O)Nc2cccc(Cl)c2)c2ccccn2)cc1OC,92%

row,SMILES,survival
1,NCCSC1CC(=O)N(c2ccc(Cl)cc2)C1=O (stereo unspecified),88%
2,Cc1ccc(C(=O)CSc2nc(-c3ccccc3)nc3c2CCCC3)cc1C,15% (active)
3,COc1cc(C(CC(=O)Nc2cccc(C(C)=O)c2)N2Cc3ccccc3C2=O)cc(OC)c1OC (stereo unspecified),67%
4,O=C(NCc1ccccc1)c1cc2sccc2n1Cc1ccc(F)cc1,88%
5,CCCc1cnc2c(c1SCC(=O)Nc1ccc([N+](=O)[O-])cc1)c(=O)n(C)c(=O)n2C,66%
6,CCOc1ccc(-c2cc(NC(=O)Nc3ccccc3Cl)c(C(=O)OC)s2)cc1,56%
7,CCOC(=O)c1c(C)[nH]c(C)c1S(=O)(=O)N1CCCC(C(=O)N2CCN(c3ccccc3F)CC2)C1 (stereo unspecified),84%
8,CCOC(=O)c1c(C)[nH]c(CCC(=O)NCCCN2CCN(c3ccccc3F)CC2)c1C,83%
9,O=C(NCc1ccccc1F)C(=O)NCC(c1ccco1)S(=O)(=O)c1ccccc1 (stereo unspecified),-5% (active)
10,COc1ccc(N(CC(=O)Nc2cc(OC)cc(OC)c2)S(=O)(=O)c2c(C)noc2C)cc1,45% (active)
11,CCCCN(Cc1ccccc1)S(=O)(=O)c1cc(Br)cc2c1N(C(=O)C1CC1)CC2,57%
12,CCN(C(=O)Cc1ccccc1OC)c1nnc(-c2ccncc2)s1,70%
13,CC1=C(C(=O)Nc2ccc(F)cc2)C(c2ccc(N(C)C)cc2)NC(=O)N1 (stereo unspecified),140%
14,COc1cccc(C(=O)NCCSc2c(-c3ccc(F)cc3)[nH]c3ccccc23)c1OC,52%
15,CCc1ccccc1NC(=O)NCc1ccc2c(c1)CCN2C(=O)c1ccccc1,125%
16,COc1cc(C(=O)Nc2ccc3oc(-c4ccccc4)nc3c2)cc(OC)c1OC,51%
17,COc1cccc(C(=O)NC2=NC(c3ccccc3F)CC(=O)N2)c1 (stereo unspecified),75%
18,Cc1cccc(NC(=O)CSc2nc3ccccc3nc2N2CCOCC2)c1C,51%
19,CCNC(=S)N1CCC(C(=O)c2ccc(Cl)cc2)CC1,84%
20,COc1cc2c(cc1OC)C(CC(=O)Nc1ccccc1)C(=O)NN=C2C (stereo unspecified),103%
21,Cn1cnnc1SCC(N)=O,99%
22,COc1cccc(C(=O)Nc2ccccc2-c2nc3ccccc3s2)c1,33% (active)
23,CCc1nc2ccccc2n1CCCCOc1ccccc1C,0% (active)

row,SMILES,survival
1,O=C(Nc1ccccc1)c1ccc2c(O)c(S(=O)(=O)c3ccc(Cl)cc3)c(=O)[nH]c2c1,74%
2,COc1ccc(CC(=O)Nc2ccc3nc(N4CCCCC4)cc(C)c3c2)cc1,51% (active)
3,Cc1ccc2c(=O)cc(C(=O)N(Cc3ccc(N(C)C)cc3)C3CCS(=O)(=O)C3)oc2c1 (stereo unspecified),115%
4,CCOC(=O)c1c(NC(=O)c2ccccc2C)sc2c1CCCC2,12% (active)
5,COc1ccc(CNC(=O)CCC2N=C3c4ccccc4N=C(SCc4ccc(F)cc4)N3C2=O)cc1 (stereo unspecified),83%
6,Cc1cc2nn(-c3ccccc3)nc2cc1NC(=O)Cc1ccc(Cl)cc1,89%
7,CCCNC(=O)C1CCN(C(=O)N2CC(C)Oc3ccccc32)CC1 (stereo unspecified),65%
8,CCOc1ccc(C2c3c(oc4ccccc4c3=O)C(=O)N2Cc2ccc3c(c2)OCO3)cc1 (stereo unspecified),36% (active)
9,Cc1cc(C)c2sc(N(Cc3cccnc3)C(=O)CCOc3ccccc3)nc2c1,115%
10,Cc1cc(NC(=O)CSc2nc(-c3ccccc3C)nc3c2c(=O)n(C)c(=O)n3C)no1,67%
11,COc1ccc(NC(=O)c2ccco2)cc1NC(=O)c1ccc(C)c(C)c1,49% (active)
12,COC(=O)c1scc(-c2ccc(C)cc2)c1S(=O)(=O)N1CCN(c2ccc(OC)cc2)CC1,60%
13,CCN(CC)c1ccc(C2Nc3ccccc3-c3cc(C)nn32)cc1 (stereo unspecified),7% (active)
14,CCC(=O)N1CCc2cc(Br)cc(S(=O)(=O)N3CCCC(C(=O)Nc4ccc(OC)cc4OC)C3)c21 (stereo unspecified),65%
15,COc1ccc(C(=O)NCc2ccc3c(c2)CCN3C(=O)c2ccc(Cl)cc2)c(OC)c1,94%
16,Cc1ccccc1NC(=O)Cn1c(=O)n(CCCCCC(=O)NCc2ccc3c(c2)OCO3)c(=O)c2sccc21,84%
17,CCc1cnc2c(c1SCc1cc(OC)cc(OC)c1)c(=O)n(C)c(=O)n2C,75%
18,COc1cc(-c2noc(CSc3nc(-c4ccc(F)cc4)cc(=O)[nH]3)n2)cc(OC)c1OC,69%
19,CCC1(C)Cc2c(sc3nc(SC)n(-c4ccc(C)cc4)c(=O)c23)CO1 (stereo unspecified),33% (active)
20,CCOc1ccc(CNC(=O)CCCn2c(=O)c3cccn3c3ccccc32)cc1,55%
21,Cc1ccccc1C(=O)Nc1ccc2nc(N3CCCCC3)cc(C)c2c1,32% (active)
22,CCN(c1ccccc1)S(=O)(=O)c1ccc(NC(=O)c2cc(=O)c3ccc(C)c(C)c3o2)cc1,64%
23,Cc1nc(-c2ccc(S(=O)(=O)N(C)Cc3ccccc3)cc2)co1,95%

row,SMILES,survival
1,CCCCn1c(=N)n(CCOc2ccccc2OC)c2ccccc21,56%
2,CCc1cccc(C)c1NC(=O)c1cc(S(=O)(=O)N2CCC3(CC2)OCCO3)ccc1F,116%
3,CC(=O)N1CCCc2cc(S(=O)(=O)N(CCN(C)C)Cc3ccccc3)ccc21,102%
4,COc1ccc(NC(=O)CSc2nc(-c3ccco3)cc(C(F)(F)F)n2)cc1,86%
5,O=C1NC(=O)C2C3c4ccccc4C(c4ccccc43)C12 (stereo unspecified),98%
6,COc1ccc(-c2oc3ncn4nc(-c5ccccc5Br)nc4c3c2-c2ccc(OC)cc2)cc1,77%
7,COc1cccc(NC(=O)c2csc3c2CCCCC3)c1,37% (active)
8,O=C(Nc1ccccc1O)c1csc2c1CCCC2,80%
9,Cc1ccc(C(C(=O)NC2CCCCC2)N(C)Cc2ccccc2)cc1 (stereo unspecified),-3% (active)
10,CC(=O)c1c(C)oc2c1cc(NS(=O)(=O)c1ccc(Cl)c(C)c1)c1ccccc12,70%
11,CC(C)Oc1ccc(CNC(=O)Cc2ccc(NC(=O)N3CCSc4ncccc43)cc2)cc1,102%
12,Cc1cccc(CNC(=O)Cn2nc(C)n3c(cc4cc(F)ccc43)c2=O)c1,77%
13,COc1ccc(NC(=O)C2CCN(c3ccc(Sc4ccc(C)cc4)nn3)CC2)cc1,74%
14,COCCCn1c(=O)c2sccc2n2c(CCCC(=O)Nc3ccc(F)c(F)c3)nnc12,83%
15,CN(C)c1ccc(C(CNC(=O)c2ccccc2Cl)N2CCc3ccccc32)cc1 (stereo unspecified),37% (active)
16,Cc1ccc2oc(-c3ccc(Cl)c(NC(=O)c4ccc(-c5ccccc5[N+](=O)[O-])o4)c3)nc2c1,74%
17,Cc1cc(C)c(S(=O)(=O)NCc2csc(-c3ccccc3)n2)c(C)c1,34% (active)
18,COC(=O)c1ccc(-n2c(/C=C/c3cc(OC)c(OC)c(OC)c3)nc3cc(Cl)ccc3c2=O)cc1,80%
19,COC(=O)c1ccc(NC(=O)CN(C)S(=O)(=O)c2ccc(Br)s2)cc1,73%
20,CCc1nn(CC(=O)N2CCN(c3cccc(OC)c3)CC2)c(=O)c2cc3occc3n12,91%
21,Cc1cc(N2CCN(C)CC2)nc2ccc(NC(=O)Nc3ccccc3)cc12,65%
22,Cc1cc(C)n(C(=O)CNC(=O)Cc2ccccc2)n1,89%
